High-throughput results deposited in PubChem BioAssay by National Center for Advancing Translational Sciences (NCATS).
This is one part of a sample in which hits are shown more often than they occur.
HT1080 IDH1KD tx: toxicity to HT-1080 IDH1 knockdown cells (counter line). HT-1080 IDH1 knockdown viability, ATP luminescence, 48 h. hit rate 2% among 360,000. AID 686971. Potency, µM (series often up to 46.1 µM), without a hit: at the highest dose activity, negative = toxicity, actives largely listed as cytotoxic;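 note: potency is the fitted concentration of half-maximal effect; 0% = DMSO wells and -100% = cell-free medium wells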
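IDH1KD HT-1080 cells, 750/well, RPMI + 5% FBS; compound pinned after 2 h settling; 48 h, 37 °C; CellTiter-Glo luminescence; % activity normalised to DMSO and no-cell wells; curves fitted, classed by r2 and efficacy.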
TDP1 cell noCPT: qHTS for Inhibitors of human tyrosyl-DNA phosphodiesterase 1 (TDP1): qHTS in cells in absence of CPT. DT40 Tdp1-/- hTDP1 cells, no CPT, ATP luminescence, 48 h. Potency, µM (series often up to 46.2 µM), without a hit: at the highest dose activity change, negative = growth inhibition, usual class: inhibitors. hit rate 15% among 420,000. AID 686978, 2013; note: potency is the fitted concentration of half-maximal effect; nearly all actives have a fitted effect of over 55% in size
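Chicken DT40 Tdp1-/- cells stably complemented with human TDP1 were seeded at 400 cells/well with DMSO in place of 20 nM camptothecin. After compound pinning, cells grew at least 48 hr at 37 °C; viability read by CellTiter-Glo luminescence.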
IL1B secr inh: blocks inflammasome-driven IL-1 beta release. THP-1 LPS/ATP IL-1B secretion, AlphaLISA, 16 h; hits give low values. activity change, % at 57.5 µM. hit rate 4.7% among 360,000. AID 743279; in the data active = activity change below about -50%; inconclusive = mostly about -30% to -49%
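THP-1 cells pretreated 1 hr with compounds (up to 57.5 uM final), then stimulated with LPS (250 ng/mL final) plus ATP (1.25 mM final); secreted IL-1B measured by AlphaLISA after 16 hr, decreased signal indicating inhibition.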
DT40 TDP1 CPT: growth inhibition of DT40 Tdp1-/-;hTDP1 cells with camptothecin (screen for TDP1 inhibitors). Potency, µM (top dose mostly 46.2 µM), inactives show at the highest dose activity change, negative = growth inhibition, hits mostly inhibitors. AID 686979. chicken DT40 Tdp1-/-;hTDP1 cells + 20 nM CPT, ATP luminescence, 48 h. hit rate 12% among 420,000; note: potency is the fitted concentration of half-maximal effect; nearly all actives have a fitted effect of over 55% in size
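Cell growth measured by CellTiter-Glo luminescence after a minimum 48 h, 37 C compound exposure with 20 nM CPT in Tdp1-knockout DT40 cells stably expressing hTDP1, seeded 400/well; qHTS titration format.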
ALOX12 inh: ALOX12 (human) lipoxygenase inhibition | P18054 | purified 12hLO, xylenol orange hydroperoxide absorbance | Potency, µM (highest dose often 108 µM), without a hit: top-dose activity change, negative = inhibition, usual class: inhibitors | hit rate 1.1% among 580,000; note: potency is the fitted concentration of half-maximal effect
Target sequence (P18054 whole entry, looked up): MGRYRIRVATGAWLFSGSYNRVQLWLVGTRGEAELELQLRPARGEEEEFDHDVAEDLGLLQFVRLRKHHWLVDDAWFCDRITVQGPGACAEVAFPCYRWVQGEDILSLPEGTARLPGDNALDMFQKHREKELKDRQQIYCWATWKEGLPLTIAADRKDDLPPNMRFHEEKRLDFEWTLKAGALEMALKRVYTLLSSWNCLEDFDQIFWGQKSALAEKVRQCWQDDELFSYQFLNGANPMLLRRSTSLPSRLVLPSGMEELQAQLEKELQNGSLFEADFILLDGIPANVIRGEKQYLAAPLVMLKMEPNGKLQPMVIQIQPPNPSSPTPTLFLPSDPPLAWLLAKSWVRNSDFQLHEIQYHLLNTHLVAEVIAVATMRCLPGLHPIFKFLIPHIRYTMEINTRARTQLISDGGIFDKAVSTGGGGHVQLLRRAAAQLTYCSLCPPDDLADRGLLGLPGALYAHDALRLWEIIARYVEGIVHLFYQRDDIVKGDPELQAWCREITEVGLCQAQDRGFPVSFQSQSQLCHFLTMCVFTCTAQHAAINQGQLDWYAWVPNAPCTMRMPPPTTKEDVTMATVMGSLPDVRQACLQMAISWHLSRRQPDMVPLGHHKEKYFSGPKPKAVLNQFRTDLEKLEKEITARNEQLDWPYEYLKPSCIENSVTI
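Hydroperoxide product was detected by ferrous iron/xylenol orange as the 573 to 405 nm absorbance ratio. Arachidonic acid at 40 uM (final) was turned over for 30 min at room temperature by 150 nM human 12hLO, pH 7.0 Hepes buffer, after 15 min compound preincubation.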
HT1080NT lethal: kills 2HG-producing HT-1080-NT fibrosarcoma cells; HT-1080-NT fibrosarcoma viability, CellTiter-Glo ATP luminescence, 48 h; Potency, µM (doses to about 46.1 µM), inactives show at the top dose activity, negative = less viability, most hits filed as cytotoxic; hit rate 1.6% among 360,000; AID 686970;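 note: NT is the 2HG producing partner of a matched IDH1 knockdown line; potency is the fitted concentration of half-maximal effect; 0% = DMSO-treated cells and -100% = media-only wells without cells; nearly all actives have a fitted effect of over 55% in size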
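Viability by CellTiter-Glo luminescence after 48 h compound exposure at 37C of HT-1080-NT cells (750/well, RPMI, 5% FBS). % activity scaled between DMSO wells and medium-only wells, then curve-fitted and categorized by curve class.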
The depositor's hits bear a star; u = inconclusive; x = no result shown; [ ] = remark or other dose. Unless noted, calls come from the whole dose curve; as a rule, active = well fitted curve in the direction sought with a large enough effect; inconclusive = small, poorly fitted or top-dose-only effect, or another doubt; inactive = no such curve, though single readings can be large; an effect the other way counts as inactive or inconclusive. Unless noted, % is set by controls: 0 for no effect and ±100 for the full control effect.

SMILES	HT1080 IDH1KD tx	TDP1 cell noCPT	IL1B secr inh	DT40 TDP1 CPT	ALOX12 inh	HT1080NT lethal
CNC(=O)c1cc[nH]c1C1CCCN(C(=O)c2cccs2)C1 (centres undefined)	x	x	x	x	15.9%	x
Cc1ccc(S(=O)(=O)N2CCN(C(=O)[C@H](Cc3ccccc3)NC(=O)c3ccco3)CC2)cc1C	-13.5%	16.4µM*	-5.9	u	22.5%	-2.6%
CC1CCCCC1NC(=O)CS(=O)Cc1coc(-c2ccc(F)cc2)n1 (centres undefined)	x	x	x	x	70.3%	x
COc1ccc(/C=N/NC(=O)Nc2cccc3nsnc23)cc1OC	23.1%	9.2µM*	-15.2	9.2µM*	-16.3%	8.3%
Cn1c(Cn2c(=O)sc3ccccc32)nnc1SCC(=O)NC1CCCC1	0.7%	-8.7%	-14.8	16.4µM*	439.4%	16.4%
O=C(CCCCn1c(=S)[nH]c2ccsc2c1=O)NCc1ccc2c(c1)OCO2	u	18.4µM*	-3.2	u	u	-18.2%
Cc1cc(C(=O)Cn2cnc3c2c(=O)n(C)c(=O)n3C)c(C)n1CC1CCCO1 (centres undefined)	x	x	x	x	3.6%	x
Cc1ccc(N(Cc2cc3ccccc3[nH]c2=O)C(=O)c2cccs2)cc1C	17.2%	18.4µM*	-27.8	u	-14.9%	13.9%
CCOC(=O)C1CCC(CN(Cc2ccc(Cl)cc2)S(=O)(=O)c2ccc(Br)cc2)CC1 (centres undefined)	x	u	x	u	-29.6%	x
O=C1N(c2ccccc2)C[C@@H]2C[C@@H](c3cccs3)N3CCC[C@@]123	-2.7%	-28.2%	-4.9	-24.5%	u	4.7%
CCN1C(=O)/C(=C2/Sc3ccc(OC)cc3N2C)SC1=Nc1cccc(O)c1	-22.6%[9.24 µM]	16.4µM*	-2.9	5.8µM*	12.8%	-24.3%
COc1cc2nc(N3CCCN(C)CC3)nc(N(C)C)c2cc1OC	-17.2%	17.8µM*	x	u	x	-22.1%
CCOC(=O)C1(CC2CC2)CCN(C(=O)c2cc(OC)nc3ccccc23)CC1	-0.1%	u	-17.4	u	0.0%	15.5%
OC1NC(=S)N(c2ccccc2)C1O (centres undefined)	4.2%	-1.3%	11.0	3.0%	0.0%	7.1%
COc1ccc(NC(=O)Cn2cc(S(=O)(=O)Cc3ccccc3)c3ccccc32)c(OC)c1	0.3%	4.7%	15.8	4.5%	-21.3%	-19.1%
CCOc1ccc(Cn2c(Oc3ccc(F)cc3)nc3c2c(=O)n(C)c(=O)n3C)cc1OCC	x	x	x	x	10.2%	x
CNc1ccccc1	6.1%	9.6%	8.0	5.1%	12.0%	2.9%
Cc1cccc(C)c1-n1nnnc1Sc1nnnn1-c1ccccc1	x	x	x	x	1.9%	x
COc1cccc(C(O)c2nc(-c3cc(F)cc(F)c3)cs2)c1 (centres undefined)	-0.9%	u	-20.0	20.6µM*	12.9%	0.4%
COc1ccnc(-c2nnc3ccc(NC4CCOCC4)nn23)c1	x	x	x	x	29.8%[176 µM]	x
Cc1noc(C2CC3(CCN(C(=O)c4nccn4C)CC3)CN2C)n1 (centres undefined)	x	x	x	x	23.9%	x
O=C1CCN(Cc2ccc(Br)cc2)CCN1[C@H](CO)Cc1ccccc1	-0.2%	u	-2.0	20µM*	-40.0%	5.6%
CCNc1c(NC(=O)Nc2ccccc2Br)c(=O)oc2ccccc12	x	x	x	x	-11.8%	x
Cc1c(C)n(Cc2cccnc2)c2ncnc(NCc3ccco3)c12	x	x	x	x	-11.6%	x
COc1ccc(C[C@H]2CN3C(=NC[C@@H]3Cc3ccc(O)cc3)N2C[C@H](C)NC(=O)CCC2CCCCC2)cc1	-24.0%	16.4µM*	0.0	8.2µM*	-23.2%	-11.6%
SMILES	HT1080 IDH1KD tx	TDP1 cell noCPT	IL1B secr inh	DT40 TDP1 CPT	ALOX12 inh	HT1080NT lethal
CNc1cccccc1=S	10.3%	4.61µM*	8.0	3.26µM*	u	0.2%
COc1ccc(NC(=O)Cc2ccc(-c3ccccc3)cc2)cn1	23.1µM*	11.6µM*	36.7	13µM*	-3.8%	9.2µM*
COC(=O)c1cc(S(=O)(=O)N2CCC(c3ccccc3)C2)c[nH]1 (centres undefined)	-1.9%	u	30.9	23.1µM*	11.8%	u
CCC(C)NC(=O)c1ccccc1NC(=O)C1CCN(S(=O)(=O)Cc2ccc(C)cc2)CC1 (centres undefined)	x	x	x	x	5.8%	x
CCC(C)NCC(=O)Nc1ccc(-c2nc3cc(NC(=O)CNC(C)CC)ccc3o2)cc1 (centres undefined)	-25.0%	7.31µM*	-3.2	6.51µM*	0.0%	-20.2%
COCCN1C(=O)c2ccccc2C(C(=O)Nc2ccccc2)C12CCCC2 (centres undefined)	x	x	x	x	7.9%	x
CCC(=O)N1Cc2ccccc2CC2(CCN(CC3CCNC3)CC2)C1 (centres undefined)	x	x	x	x	-0.3%[6.33 µM]	x
O=C1NCc2ccccc2CC12CCCN(Cc1cc(F)ccc1F)C2 (centres undefined)	x	x	x	x	3.5%[6.33 µM]	x
COC(=O)[C@@]12C[C@@H](CC(=O)NCc3cccc4ccccc34)C(=O)N(Cc3ccccc3)C1=CCC(C)(C)C2	u	u	-61.2*	u	1.5%	u
C=CCc1cccc(C=Nc2cc(Br)ccc2O)c1O	u	u	19.0	u	35.5µM*	-27.7%
O=c1oc2ccccc2c(NCc2ccccc2)c1NS(=O)(=O)c1ccc(F)c(F)c1	x	x	x	x	-22.3%	x
Cc1ccc(C)c(S(=O)(=O)N2CCN(C(=O)[C@H](Cc3ccccc3)NC(=O)c3ccco3)CC2)c1	9.5%	16.4µM*	27.2	23.1µM*	-5.4%	13.6%
O=c1c2ccccc2c(-c2cccs2)nn1CC(O)COCc1ccc(Cl)cc1 (centres undefined)	x	x	x	x	22.8%	x
COc1cccc(-c2ccc(=O)n(CC(=O)Nc3cc(Cl)c(OC)cc3OC)n2)c1	x	x	x	x	19.8%	x
CCOC(=O)[C@H]1[C@H]2COc3ccc(C)cc3[C@@H]2N2C(=O)c3cc(OC)c(OC)cc3NC(=O)[C@@]12C	-12.5%	u	-15.1	u	u	-7.6%
CCOc1cc(/C=C2\NC(=O)NC2=O)c(Br)cc1OC	x	x	x	x	-0.9%	x
NC(=O)C1CCN(c2oc(-c3cccs3)nc2S(=O)(=O)c2ccc(Cl)cc2)CC1	-14.4%	0.5%	-54.7*	11.0%	3.3%	2.2%
CNC(=O)c1c(NC(=O)c2ccc(S(=O)(=O)N3CCCC(C)C3)cc2)sc2c1CCC2 (centres undefined)	x	18.4µM*	x	20.6µM*	-21.0%	x
CC(C)(C)NC(=O)C[C@H]1C[C@H](C(=O)N2CCCCC2)[C@@]2(CCc3ccccc3)c3[nH]c4ccc(Cl)cc4c3CCN2C1=O	2.1%	u	-3.9	u	16.0%	7.8%
CCOc1ncccc1C(=O)Nc1ccc(C)c(S(=O)(=O)N2CCCCCC2)c1	-18.0%	u	-4.5	18.4µM*	49.7%	-9.5%[9.24 µM]
